Data: PubChem BioAssay (NCI)
About 79,000 compounds went through this panel and 15% of them were active in at least one assay; those are over-represented in the sample as a whole. Values without a mark were called inactive. Calls of active or inactive are those of the source. Rule as the data show it: active = growth inhibition above about 70%; inactive = the rest.

Experiments:
[1] = NCI Yeast Anticancer Drug Screen. Data for the rad50 strain (AID 155);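 also: 0% = growth of vehicle-only cultures of the same strain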; conditions: S. cerevisiae rad50 strain growth inhibition, hits give high values
Outline: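 Cells are treated with compound, grown, and their growth is then scored against vehicle-only cultures of the same repair-deficient yeast strain.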

[2] = NCI Yeast Anticancer Drug Screen. Data for the mec2-1 strain (AID 157); conditions: S. cerevisiae mec2-1 strain, hits give high values
Outline: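 Compounds were applied to mec2-1 yeast cells. Their growth was then compared with that of vehicle-treated cultures to give growth inhibition.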

[3] = NCI Yeast Anticancer Drug Screen. Data for the sgs1 mgt1 strain (AID 161);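 also: 0% = growth of cultures given vehicle only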; conditions: S. cerevisiae sgs1 mgt1 strain, hits give high values
Outline: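 Growth of a repair-deficient yeast mutant was monitored after compound treatment and expressed as inhibition relative to vehicle-treated cultures.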

[4] = NCI Yeast Anticancer Drug Screen. Data for the cln2 rad14 strain (AID 165);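 also: 0% = growth equal to vehicle treated cultures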; conditions: S. cerevisiae cln2 rad14 strain, hits give high values
Outline: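 Strain: cln2 rad14 yeast, altered in cell cycle control and DNA damage repair. Read-out: growth inhibition vs vehicle.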

[5] = NCI Yeast Anticancer Drug Screen. Data for the bub3 strain (AID 167); conditions: S. cerevisiae bub3 mutant strain, hits give high values
Outline: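 Part of a panel of yeast mutants defective in DNA damage repair or cell cycle regulation. Each strain is grown with compound, and inhibition is calculated relative to solvent-treated cultures.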

[6] = NCI Yeast Anticancer Drug Screen. Data for the mlh1 rad18 strain (AID 175); conditions: S. cerevisiae mlh1 rad18 strain growth inhibition, hits give high values
Outline: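 A repair-deficient yeast strain is exposed to test compound, and growth is scored relative to vehicle-treated controls.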

[7] = at 5.0 µM (retest, dose inferred, filed as 0.5)
[8] = at 50.0 µM (retest, dose inferred, filed as 5.0)

| SMILES | growth inhibition [1, 7] | growth inhibition [1, 8] | growth inhibition ([1]; at 50.0 µM) | growth inhibition [2, 7] | growth inhibition [2, 8] | growth inhibition ([2]; at 50.0 µM) | growth inhibition [3, 7] | growth inhibition [3, 8] | growth inhibition ([3]; at 50.0 µM) | growth inhibition [4, 7] | growth inhibition [4, 8] | growth inhibition ([4]; at 50.0 µM) | growth inhibition [5, 7] | growth inhibition [5, 8] | growth inhibition ([5]; at 50.0 µM) | growth inhibition [6, 7] | growth inhibition [6, 8] | growth inhibition ([6]; at 50.0 µM) |
| --- | --- | --- | --- | --- | --- | --- | --- | --- | --- | --- | --- | --- | --- | --- | --- | --- | --- | --- |
| Cc1cc(CN(Cc2ccccc2)Cc2nc3ccccc3[nH]2)c(O)c(CN(Cc2nc3ccccc3[nH]2)Cc2nc3ccccc3[nH]2)c1 | 7% | 44% | 73% (active) | -3% | 24% | 72.5% (active) | 1% | 70% (active) | 94.3% (active) | -5% | 59% | 67.3% | 3% | 66% | 27.9% | 2% | 79% (active) | 93.3% (active) |
| Cc1ccc(SCc2nc3ccccc3c(C)[n+]2[O-])cc1 | 2% | 86% (active) | 32.6% | 4% | 86% (active) | 45.6% | -7% | 87% (active) | 55% | 0% | 53% | 38% | -4% | 76% (active) | 55.9% | -7% | 91% (active) | 56.7% |
| O=S1(=O)CCN(c2ccccc2CC(c2c[nH]c3ccccc23)c2c[nH]c3ccccc23)CC1 | 29% | 90% (active) | 88.5% (active) | -5% | 73% (active) | 74.8% (active) | 3% | 79% (active) | 87.7% (active) | 5% | 62% | 86.2% (active) | 14% | 89% (active) | 90.6% (active) | 34% | 94% (active) | 91.9% (active) |
| O=C1OC(CC(=O)c2ccc(Cl)cc2Cl)C(Cl)=C1Cl (configuration not stated) | 0% | 20% | 51% | 8% | 32% | 53.4% | 4% | 50% | 93% (active) | 1% | 6% | 78.4% (active) | -7% | 10% | 58.5% | -1% | 41% | 97.3% (active) |
| CCOC(=O)c1cccc(C)c1C(=O)c1ccc(C)cc1C | 3% | 66% | 38.9% | 4% | 79% (active) | 79.3% (active) | 0% | -36% | 47.3% | 6% | -1% | -9.5% | -4% | 24% | 82.8% (active) | -2% | 41% | 59.6% |
| Cc1cccc(/C=N\OCCc2ccccc2)n1 | 0% | 85% (active) | -3.05% | -6% | 53% | 80.2% (active) | 1% | 84% (active) | 16.6% | -14% | 21% | -14.1% | 2% | 94% (active) | 47.7% | -2% | 88% (active) | 32.8% |
| O=S(=O)(/C=C/c1cccnc1)/C=C/c1cccnc1 | 0% | 2% | -14.1% | 0% | -3% | -1.65% | 1% | 6% | 5.3% | 3% | 10% | 82.8% (active) | -2% | 3% | 20.8% | -4% | -1% | 1.25% |
| CN(C)CC/[N+]([O-])=C(/c1ccccc1)C12CC3CC(CC(C3)C1)C2 | -6% | 6% | -16.6% | -1% | -1% | 1.8% | 14% | 31% | 16.9% | 7% | -1% | 17.1% | 1% | 3% | -1.9% | 9% | 25% | 70.6% (active) |
| COc1ccc(Oc2cc3c[n+](C)ccc3cc2OC)cc1 | 4% | 90% (active) | 99% (active) | -3% | 57% | 99% (active) | -3% | 91% (active) | 99.4% (active) | 2% | 70% (active) | 98% (active) | 0% | 90% (active) | 98% (active) | 15% | 88% (active) | 98.8% (active) |
| O=C(Nc1ccc(Cl)cc1)NS(=O)(=O)c1c(-c2ccccc2)oc2ccccc2c1=O | 14% | 99% (active) | 92.3% (active) | 6% | 98% (active) | 96.3% (active) | 7% | 99% (active) | 95.5% (active) | 15% | 98% (active) | 93.3% (active) | 0% | 97% (active) | 95.3% (active) | 15% | 98% (active) | 95.3% (active) |
| N#CCN1CCCCCc2ccccc21 | -4% | -3% | -26.6% | 0% | -18% | -12.7% | -29% | -29% | -3.15% | 9% | -1% | 11.2% | -14% | -32% | -3.2% | -18% | -18% | -7.65% |
| O=C(CC(C(=O)O)c1c[nH]c2ccccc12)c1ccccc1 (configuration not stated) | -2% | -2% | 45.4% | -3% | 7% | -18.6% | -5% | 0% | 56.8% | -5% | -63% | -16.6% | -1% | 7% | 93.8% (active) | -4% | 1% | -0.1% |
| O=C(c1ccccc1)N(C(=S)N(C(=O)c1ccccc1)c1ccccc1)c1ccccc1 | -3% | 12% | 99% (active) | -1% | -2% | 99.7% (active) | 1% | -4% | 99.2% (active) | 3% | -7% | 98.8% (active) | 0% | -3% | 99% (active) | -1% | -3% | 99.1% (active) |
| c1ccc(C2CC(c3ccc4ccccc4c3)=Nc3ccccc3S2)cc1 (configuration not stated) | 0% | 40% | 76.8% (active) | -4% | 72% (active) | 50.6% | 8% | 78% (active) | 80.8% (active) | -11% | 19% | 69.5% | 21% | 91% (active) | 96.5% (active) | 3% | 76% (active) | 88.1% (active) |
| C=CNC(=O)Oc1ccccc1 | -128% | -156% | -9.95% | -35% | -59% | 30.2% | -47% | -62% | 12.7% | -57% | -73% | 44% | -64% | -81% | -3% | -121% | -130% | 6.25% |
| CC(C)CCN1CCC2(CCCCC2)CC1 | 4% | 1% | 40.5% | 5% | -6% | 24.1% | 6% | 0% | 51.3% | 7% | -5% | 88.3% (active) | 2% | -3% | 59.5% | 5% | 3% | 66.3% |
| O=S1OCCS1 (configuration not stated) | 10% | 87% (active) | 98.8% (active) | 4% | 90% (active) | 99% (active) | 11% | 87% (active) | 98.5% (active) | -3% | 74% (active) | 97.4% (active) | -1% | 92% (active) | 99.2% (active) | 7% | 95% (active) | 98.7% (active) |
| O=[N+]([O-])c1ccc(C=NC2CCCCC2)c([N+](=O)[O-])c1 | 0% | 46% | 41% | -1% | 54% | 46% | 2% | 69% | 59.5% | -5% | 25% | -0.85% | 20% | 83% (active) | 55.5% | -5% | 85% (active) | 73.3% (active) |
| Cn1ncc2c(Nc3ccccc3)nc(Nc3ccccc3)nc21 | -1% | 7% | 54.1% | -5% | -33% | 54.1% | -1% | 8% | 56.5% | 5% | 0% | 44.5% | -1% | -17% | 72.5% (active) | 5% | 15% | 80.4% (active) |
